Screening results deposited in PubChem BioAssay by National Center for Advancing Translational Sciences (NCATS).
Pf growth 48h: P. falciparum growth inhibition at 48 hours (one generation) | 5.9% of 310,000 active | P. falciparum luciferase growth in erythrocytes, 48 h | Potency, µM (highest dose often 28.7 µM), most hits filed as inhibitors
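Parasite viability was followed by luminescence of a genomically integrated firefly luciferase. Cultures held 0.1% parasitemia at 2% hematocrit (final), incubated under 5% CO2 at 37 C.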
Pf growth 96h: P. falciparum growth inhibition at 96 hour, primary screen for plastid delayed-death inhibitors. P. falciparum luciferase reporter growth, 96 h. Potency, µM (top dose mostly 28.7 µM), hits mostly inhibitors. 6.9% of 320,000 active. AID 504834
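P. falciparum expressing integrated firefly luciferase grown in erythrocytes (2% hematocrit, 0.05% parasitemia final) with compounds for 96 hours at 37 C, 5% CO2. Growth inhibition read as loss of luminescence after adding luciferase detection reagent.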
NS1 inh: inhibitors of influenza NS1 protein function; 0.4% of 270,000 active; Potency, µM (top dose mostly 46.1 µM); AID 2326; calls by dose curve; further: actives are rising curves; nearly all actives have a fitted effect of over 50% in size
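Recovery from NS1-induced slow growth read by OD600 in budding yeast switched to galactose assay medium (pH 6.0, -URA) at 1:100 dilution. Compound 23 nl per well; the matching strain lacking NS1 serves as control.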
Cycloheximide cs: affects cycloheximide protein synthesis inhibition readout, counter-screen; cell reporter, cycloheximide protein synthesis inhibition counterscreen; max response, %; 12% of 300,000 active; in the data active means max response mostly above about 13%, no sharp cut-off; inactive means mostly below about 14%; further: read at 38.3 µM for the half of the compounds with a filed dose
Shiga inhibitor: Shiga toxin inhibition; 9.2% of 290,000 active; inhibition, % at 38.7 µM; Vero cells, Shiga toxin protein synthesis inhibition reporter; in the data active means inhibition mostly above about 28%, no sharp cut-off; inactive means mostly below about 43%
Of the large screens only hits and unclear results are named; the others gave an inactive call. Compounds with a hit are over-represented: about 21% of the library has one in this group of screens. Unless noted, the call rests on the fitted dose curve; in most records, active means well fitted inhibition curve with a large enough effect; inconclusive means small, poorly fitted or top-dose-only effect, or another doubt; inactive means no such curve, though single readings can be large or run the other way.

CC(=O)Nc1sc2c(c1CN1CCN(C)CC1)CCCC2	none
O=C(COc1ccc(/C=C2/NC(=O)NC2=O)cc1)Nc1ccc(F)cc1	Pf growth 48h inconclusive
C[C@@]12C(=O)OC(=O)[C@]1(C)[C@H]1CC[C@@H]2O1	Pf growth 48h 2.03µM, Pf growth 96h 1.02µM (no result: NS1 inh, Cycloheximide cs, Shiga inhibitor)
COC/C=C/C1=CC2=CC(=O)C(C)(OC(=O)c3cnc4ccccc4n3)C(=O)C2=CN1c1ccc(CO)cc1 (centres undefined)	none
O=C(Nc1ccc2c(c1)OCO2)N1CCCc2ccccc21	Cycloheximide cs 35, Shiga inhibitor 85
Cc1ccccc1NC(=O)CC1C(=O)Nc2ccccc2N1CC(=O)N(C)C1CCS(=O)(=O)C1 (centres undefined)	none (no result: NS1 inh, Cycloheximide cs, Shiga inhibitor)
O=S(=O)(Nc1cccc(C(F)(F)F)c1)c1cnc[nH]1	Pf growth 96h 10.4µM
C=CCNC(=O)/C=C/c1cccs1	none (no result: NS1 inh)
Cc1ccc(NC(=S)NCCc2c[nH]c3ccccc23)cc1	Cycloheximide cs 15
COc1cc(C2SCC(=O)N2Cc2ccccc2)ccc1O (centres undefined)	Pf growth 96h 9.3µM
O=C(CCNC(=O)c1ccc(Cl)cc1)Nc1ncccc1O	none
Cc1ccc2c(cnn2C(=O)CCC(=O)NCc2cccc(Cl)c2)c1	none
CCOc1cccc(/C=C/c2cc(C(=O)O)c3ccccc3n2)c1OC	none
N#Cc1cc2c(nc1SCC(=O)N1CCCCC1)CCCCC2	Cycloheximide cs 61, Shiga inhibitor 100
Cc1ccc(Nc2c(N)c(=O)oc3ccccc23)cc1	Pf growth 48h inconclusive, Cycloheximide cs 22, Shiga inhibitor 57
CCCOc1ccc(-c2nc(OCC)c3ccccc3n2)cc1	Shiga inhibitor 32 (no result: Pf growth 48h)
O=C(Cn1cc(C(F)(F)F)ccc1=O)N1CCN(S(=O)(=O)c2ccccc2)CC1	Pf growth 48h inconclusive, Pf growth 96h inconclusive
Cc1cccc(NC(=O)c2ccc(C3SCC(=O)N3CCc3ccccc3)cc2)c1C (centres undefined)	Pf growth 96h 8.3µM (no result: Pf growth 48h)
Cc1ccccc1Cn1nnc(-c2cccc(C(=O)O)c2)n1	Cycloheximide cs 56.1, Shiga inhibitor 123.8
COc1cc([N+](=O)[O-])c(OC)cc1SCc1n[nH]c(=S)n1-c1ccc(F)cc1	Pf growth 96h 1.65µM
CC(C(O)C12CC3CC(CC(C3)C1)C2)N1CCCCC1 (centres undefined)	Pf growth 96h inconclusive (no result: NS1 inh)
Cc1cccc([C@@H]2[C@@H]3C(=O)N(Cc4ccccc4)C(=O)[C@@H]3[C@]3(Cc4ccc(Cl)cc4)C(=O)N(c4ccccc4)C(=O)N23)c1	Pf growth 48h inconclusive, Pf growth 96h inconclusive
COc1ccc(CN2C(=O)c3cccnc3C2=O)cc1S(=O)(=O)N1CCCCC1	none
CCOc1c(OC(C)=O)ccc(/C=C/c2ccc3cccc(OC)c3n2)c1[N+](=O)[O-]	Pf growth 48h 4.65µM, Cycloheximide cs 39.8, Shiga inhibitor 36.0
CC(=O)c1cccc(NC(=O)Cn2nc(-c3ccc(Cl)cc3)ccc2=O)c1	none
COc1ccc(CCn2c(N)c(C(=O)NCc3ccco3)c3nc4ccccc4nc32)cc1	Pf growth 48h inconclusive
COc1cc(-c2nc(-c3cccnc3)no2)cc(OC)c1OC	none
Cc1ccc(C(=O)NNC(=O)CSc2nnc(-c3ccccc3)n2Cc2ccccc2)cc1	none
CCOc1ccc(/C=N/OCC(=O)NC(c2ccccc2)c2ccccc2)cc1	Pf growth 48h 7.4µM, Pf growth 96h 9.3µM
COc1ccccc1NC(=O)Cn1cnc2c(nc3n2CCCCC3)c1=O	Pf growth 96h inconclusive
CCOc1ccc(CN(C)C(=O)c2ccc3ccccc3n2)cc1	none
COn1c(SC2CCCCC2)nc2ccccc2c1=O	Pf growth 48h inconclusive (no result: Pf growth 96h)
Cc1cc(-c2ccc(C(C)C)c(S(=O)(=O)NCCN3CCC(C)CC3)c2)on1	Pf growth 48h inconclusive
N=c1n(CCN2CCOCC2)c2ccccc2n1CC(O)COc1ccccc1 (centres undefined)	none
O=C(NCc1ccccn1)c1ccc2ccccc2n1	Pf growth 96h inconclusive
CC(=O)N(c1ccccc1)C1CCCC1	none
Cc1ccccc1OCCNC(=O)c1ccc2ccccc2n1	Cycloheximide cs 71, Shiga inhibitor 93
CC(=O)c1c(C)[nH]c(C2=NNC(=NC(C)(C)C)SC2)c1C	Pf growth 96h 2.6µM, Cycloheximide cs 29, Shiga inhibitor 82 (no result: NS1 inh)
Cc1nnc(C)n1/N=C/c1cc2ccccc2nc1Cl	Pf growth 48h inconclusive, Pf growth 96h inconclusive (no result: NS1 inh)
Cc1ccc(C(=O)NCCSc2snnc2C)cc1	Cycloheximide cs 54, Shiga inhibitor 71
Cc1ccc(-c2cn(-c3ccccc3)c(SCC(=O)NC3CCS(=O)(=O)C3)n2)cc1C (centres undefined)	Cycloheximide cs 53, Shiga inhibitor active
Cc1ccccc1CC(=O)Nc1ccc(S(=O)(=O)N2CCN(C)CC2)cc1	Pf growth 96h inconclusive
CC1(C)CC(=O)C(C=Nc2ccc(O)c(N=CC3=C(O)CC(C)(C)CC3=O)c2)=C(O)C1	Pf growth 48h 10.4µM, Pf growth 96h inconclusive (no result: NS1 inh)
CC12CN3CCN(CC(C3)/C1=N\NC(=O)Nc1cccc(Cl)c1)C2	Pf growth 96h inconclusive, Cycloheximide cs 26.3 (no result: NS1 inh)
O=c1cc(-c2ccccc2)[nH]c2cc(Cl)ccc12	Pf growth 48h 4.65µM, Pf growth 96h 8.28µM
COc1ccc(OC(=O)c2ccc(Cl)cc2)c(C(C)=O)c1	none (no result: NS1 inh)
Cc1ccc2nc(NC(=O)COC(=O)c3ccncc3)sc2c1	Cycloheximide cs 34.7, Shiga inhibitor 65.8 (no result: NS1 inh)
Cc1ccc[n+](CC(=O)/C=C2\N(C)c3ccccc3C2(C)C)c1	Pf growth 48h inconclusive, Pf growth 96h 0.37µM
CCOc1ccc(S(=O)(=O)N/N=C\c2ccc3c(c2)OCO3)cc1	Pf growth 96h inconclusive
Cc1ccc2nc(-c3ccc(NC(=O)CN4CCN(c5ccccn5)CC4)cc3)sc2c1	Cycloheximide cs 29, Shiga inhibitor 90
COc1ccc(N=C(NN)c2ccc3ccccc3n2)cc1	none
COc1ccc(Nc2nc(C(F)(F)F)nc(C)c2C#N)cc1	none
COC(=O)C(NC(=O)CCc1nnc2ccc(N3CCCCC3)nn12)C(C)C (centres undefined)	none
CCc1ccc(CNC(=O)CCC(=O)n2ncc3cc(C)ccc32)cc1	none
O=C1C=C(c2cccc(CO)c2)C[C@@H](c2ccc(F)cc2)C1	Pf growth 48h 2.33µM, Pf growth 96h 2.08µM (no result: NS1 inh, Cycloheximide cs, Shiga inhibitor)
CSc1ccc(-c2nnn(Cc3ccc(C)cc3)n2)cc1	Cycloheximide cs 21.0 (no result: Pf growth 48h)
CSc1cccc(CN2CCN(Cc3ccc(F)c(F)c3)C(CCO)C2)c1 (centres undefined)	Pf growth 48h inconclusive, Pf growth 96h inconclusive
CC(C)(C)OC(=O)N1CCC(CC2CC(c3ccc(Cl)cc3)=NO2)(C(=O)NCC2CCCCC2)CC1 (centres undefined)	Pf growth 96h inconclusive, Cycloheximide cs 32, Shiga inhibitor 47
O=C(O)c1cccc(-c2nnn(Cc3ccccc3Cl)n2)c1	Cycloheximide cs 41.2, Shiga inhibitor 95.9
COC(=O)C1=C(c2ccc(-c3ccccc3)c(F)c2)C[C@@H]2CC[C@H]1N2C(=O)NCCNC(C)=O	Pf growth 48h inconclusive (no result: NS1 inh, Cycloheximide cs, Shiga inhibitor)
COc1cc(-c2nnc(CSc3nnc(Nc4ccc(C(C)C)cc4)s3)o2)cc(OC)c1OC	Pf growth 96h inconclusive, Cycloheximide cs 19
Cc1ccc(NC(=O)CNC(=O)c2ccco2)cc1Cl	Cycloheximide cs 22.2
Cc1cccc(Nc2ccc([N+](=O)[O-])cc2C(=O)O)c1	Cycloheximide cs 28
CC(C)c1ccc(N(C(=O)c2snc(C(N)=O)c2N)C(C(=O)NC2CCCC2)c2ccncc2)cc1 (centres undefined)	Pf growth 48h inconclusive, Cycloheximide cs 15
N#C/C(=C(/O)c1ccco1)c1nc2ccccc2s1	Cycloheximide cs 38, Shiga inhibitor 66
Cc1cc(C)nc(N/C(=N\S(=O)(=O)Cc2ccccc2)Nc2ccc(F)c(Cl)c2)n1	Pf growth 96h 9.28µM
CCN1CCN(CC(=O)Nc2nc3ccc(C)cc3s2)CC1	none
